Assay results from PubChem BioAssay (EPA / NIEHS).
Several values for one entry are separate records, joined by “and”; a condition that tells them apart may be missing. Identical values can stand only once. Records with an inconclusive call do not appear. Some structures have more than one record in an assay (separate samples or runs), and their calls can disagree. Activity calls are given as the source filed them. How the source made its calls, unless noted: active means hit-call score of the fitted dose curve at least 0.9, where 1 is the maximum; inactive means score below 0.9.

How the values were obtained:
[1] = molecular target: Retinoic acid receptor RXR-alpha (Homo sapiens) (UniProt P19793); assay: OT_NURR1_NURR1RXRa_0480: Odyssey Thera (OT) 8-hour HEK293T Protein Complementation Assay for Nurr1/retinoid X receptor (RXR) (AID 2283385; active means hit-call score of the fitted dose curve at least 0.9, where 1 is the maximum)
Retinoic acid receptor RXR-alpha (Homo sapiens), sequence (P19793 whole entry, looked up, the tested form may be a part): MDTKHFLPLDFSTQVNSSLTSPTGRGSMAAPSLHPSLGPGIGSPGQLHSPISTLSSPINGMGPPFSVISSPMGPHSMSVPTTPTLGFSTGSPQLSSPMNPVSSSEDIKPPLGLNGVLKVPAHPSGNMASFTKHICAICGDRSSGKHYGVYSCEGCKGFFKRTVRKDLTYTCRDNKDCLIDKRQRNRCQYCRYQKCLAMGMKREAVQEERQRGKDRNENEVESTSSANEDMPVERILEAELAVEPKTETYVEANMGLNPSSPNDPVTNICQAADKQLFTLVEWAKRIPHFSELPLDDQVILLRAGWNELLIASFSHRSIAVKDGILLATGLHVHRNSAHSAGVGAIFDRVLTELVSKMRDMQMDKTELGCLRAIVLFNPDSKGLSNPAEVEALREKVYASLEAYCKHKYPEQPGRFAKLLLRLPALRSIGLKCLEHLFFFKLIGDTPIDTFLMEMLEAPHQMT
In short: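 8 h compound exposure, HEK293T; Nurr1/RXRα fragment complementation; fluorescence intensity; positive fitting direction vs DMSO baseline.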

[2] = molecular target: Retinoic acid receptor RXR-alpha (Homo sapiens) (UniProt P19793); assay: OT_NURR1_NURR1RXRa_1440: Odyssey Thera (OT) 24-hour HEK293T Protein Complementation Assay for Nurr1/retinoid X receptor (RXR) (AID 2283386; active means hit-call score of the fitted dose curve at least 0.9, where 1 is the maximum)
In short: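 Interaction of Nurr1 with RXRα brings fused reporter fragments together in human HEK293T cells, restoring a functional reporter. Fluorescence intensity is measured 24 h after chemical treatment, and values are analysed in the positive direction against DMSO.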

[3] = read-out: Tumor necrosis factor receptor superfamily member 6 (Homo sapiens) (UniProt P25445); assay: LTEA_HepaRG_FAS: Life Technologies and Expression Analysis (LTEA) Assay for Fas cell surface death receptor (FAS) using HepaRG (AID 2283447); settings: mRNA level, 48 h; actives raise or lower the signal
In short: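 Differentiated human HepaRG cells, pre-cultured 48 h, were exposed in duplicate for 48 h to 8-point half-log concentrations (top 100 uM, 0.5% DMSO) in serum-free induction medium; FAS mRNA measured by qRT-PCR, normalized to ACTB/GAPDH/POLR2A, bidirectional fit versus DMSO.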

[4] = read-out: Cyclin Dependent Kinase Inhibitor 1A (CDKN1A), CDKN1A (gene 1026); assay: LTEA_HepaRG_CDKN1A: Life Technologies and Expression Analysis (LTEA) Assay for Cyclin Dependent Kinase Inhibitor 1A (CDKN1A) using HepaRG (AID 2283450); settings: mRNA level, 48 h; actives raise or lower the signal
In short: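 Differentiated HepaRG cells in serum-free induction medium, exposed 48 h in duplicate to eight half-log concentrations up to 100 uM in 0.5% DMSO. mRNA measured by TaqMan qRT-PCR, normalized to ACTB, GAPDH, POLR2A; bidirectional fit versus DMSO.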

[5] = read-out: catalase (CAT), CAT (gene 847); assay: LTEA_HepaRG_CAT: Life Technologies and Expression Analysis (LTEA) Assay for catalase (CAT) using HepaRG (AID 2283452); settings: mRNA level, 48 h; actives raise or lower the signal;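 on AC50: TaqMan qRT-PCR signal normalized to ACTB GAPDH and POLR2A housekeeping genes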
In short: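 Differentiated HepaRG cells in serum-free induction medium were dosed 48 h in duplicate, eight half-log concentrations from 100 uM in 0.5% DMSO. Transcript measured by TaqMan qRT-PCR, normalised to ACTB/GAPDH/POLR2A, fitted bidirectionally against DMSO.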

[6] = read-out: flavin-containing dimethylaniline monooxygenases 3 (FMO3), FMO3 (gene 2328); assay: LTEA_HepaRG_FMO3: Life Technologies and Expression Analysis (LTEA) Assay for flavin-containing dimethylaniline monooxygenases 3 (FMO3) using HepaRG (AID 2283453); settings: mRNA level, 48 h; actives raise or lower the signal
In short: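 Differentiated HepaRG cells in serum-free induction medium, exposed 48 h in duplicate to 8 half-log concentrations up to 100 uM in 0.5% DMSO. FMO3 mRNA by qRT-PCR, normalized to ACTB, GAPDH, POLR2A; bidirectional fit vs DMSO.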

[7] = read-out: Cytochrome P450 (CYP1A1), CYP1A1 (gene 1543); assay: LTEA_HepaRG_CYP1A1: Life Technologies and Expression Analysis (LTEA) Assay for Cytochrome P450 (CYP1A1) using HepaRG (AID 2283454); settings: mRNA level, 48 h; actives raise or lower the signal
In short: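 Differentiated human HepaRG cells, after 48 h plating, exposed in duplicate for 48 h in serum-free induction medium to 8 half-log concentrations up to 100 uM in 0.5% DMSO. CYP1A1 mRNA by qRT-PCR, normalized to ACTB/GAPDH/POLR2A; bidirectional fit versus DMSO.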

[8] = read-out: CFLAR gene, CFLAR (gene 8837); assay: LTEA_HepaRG_CFLAR: Life Technologies and Expression Analysis (LTEA) Assay for CFLAR gene using HepaRG (AID 2283455); settings: mRNA level, 48 h; actives raise or lower the signal
In short: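 HepaRG cells were plated for 48 h, switched to serum-free induction medium, then exposed in duplicate for 48 h to 8 concentrations (top 100 uM, half-log steps, 0.5% DMSO). CFLAR mRNA was measured by qRT-PCR, normalized to ACTB, GAPDH and POLR2A.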

[9] = molecular target: Peroxisome proliferator-activated receptor gamma (Homo sapiens) (UniProt P37231); assay: OT_PPARg_PPARgSRC1_0480: Odyssey Thera (OT) 8-hour Protein-Complementation Assay for Peroxisome Proliferator-activated Receptor Gamma / SRC-1 Co-activator (AID 2283387; active means hit-call score of the fitted dose curve at least 0.9, where 1 is the maximum)
Peroxisome proliferator-activated receptor gamma (Homo sapiens), sequence (P37231 whole entry, looked up, the tested form may be a part): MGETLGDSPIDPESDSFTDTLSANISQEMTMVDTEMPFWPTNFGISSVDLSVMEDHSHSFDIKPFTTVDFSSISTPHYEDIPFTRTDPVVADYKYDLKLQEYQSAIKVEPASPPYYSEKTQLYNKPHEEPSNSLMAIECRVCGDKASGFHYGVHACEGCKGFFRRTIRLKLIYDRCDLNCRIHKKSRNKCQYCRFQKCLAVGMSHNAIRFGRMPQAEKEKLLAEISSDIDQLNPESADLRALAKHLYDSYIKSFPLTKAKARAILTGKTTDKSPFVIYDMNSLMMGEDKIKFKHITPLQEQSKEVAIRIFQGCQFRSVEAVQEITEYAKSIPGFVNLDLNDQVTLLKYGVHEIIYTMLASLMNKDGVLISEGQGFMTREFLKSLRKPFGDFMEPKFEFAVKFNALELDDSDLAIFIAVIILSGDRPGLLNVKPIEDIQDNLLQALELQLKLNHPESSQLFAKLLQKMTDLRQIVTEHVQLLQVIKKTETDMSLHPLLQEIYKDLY
In short: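 Protein-fragment complementation in HEK293T: Venus YFP halves (residues 1-158, 159-239, mutated to IFP1/IFP2) fused to PPARg/SRC-1. 8 h exposure; N/C ratio at 488 nm; DMSO negative control.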

[10] = molecular target: Peroxisome proliferator-activated receptor gamma (Homo sapiens) (UniProt P37231); assay: OT_PPARg_PPARgSRC1_1440: Odyssey Thera (OT) 24-hour Protein-Complementation Assay for Peroxisome Proliferator-activated Receptor Gamma/ SRC-1 Co-activator (AID 2283388; active means hit-call score of the fitted dose curve at least 0.9, where 1 is the maximum)
In short: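 HEK293T transiently transfected with PPARg/SRC-1 split-Venus YFP fusions 48 h before dosing, then treated 24 h at 37C. Fixed cells imaged; nuclear/cytoplasmic 488 nm fluorescence ratio, gain of signal versus DMSO.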

[11] = read-out: Cyclin D2 (CCND2), CCND2 (gene 894); assay: LTEA_HepaRG_CCND2: Life Technologies and Expression Analysis (LTEA) Assay for Cyclin D2 (CCND2) using HepaRG (AID 2283449); settings: mRNA level, 48 h; actives raise or lower the signal;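 further: CCND2 transcript measured by TaqMan qRT-PCR and normalised to three housekeeping genes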
In short: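 Differentiated human HepaRG cells were exposed for 48 h in serum-free induction medium to eight half-log concentrations topping at 100 uM (0.5% DMSO vehicle). CCND2 mRNA was quantified by TaqMan qRT-PCR, normalised to ACTB, GAPDH and POLR2A, and fitted bidirectionally against DMSO.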

[12] = CEETOX_H295R_OHPREG: CeeTox H295R High-throughput Steroidogenesis Assay for OH-Pregnenolone (OHPREG) (AID 2283434); settings: actives raise or lower the signal
In short: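 Human adrenal H295R cells were prestimulated 48 h with 10 uM forskolin, then exposed 48 h to chemical in 0.1% DMSO. Medium 17alpha-hydroxypregnenolone was quantified by HPLC-MS/MS after MTBE extraction; bidirectional fitting versus DMSO baseline.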

[13] = CEETOX_H295R_OHPROG: CeeTox H295R High-throughput Steroidogenesis Assay for OH-Progesterone (OHPROG) (AID 2283435); settings: actives raise or lower the signal
In short: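 H295R, 10 uM forskolin prestim 48 h; cmpd in 0.1% DMSO 48 h; medium MTBE-extracted, HPLC-MS/MS for OH-progesterone; 7-pt std curve; bidirectional fit vs DMSO; MTT viability, chemicals diluted until viability >/=70%.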

[14] = CEETOX_H295R_CORTIC: CeeTox H295R High-throughput Steroidogenesis Assay for Corticosterone (CORTIC) (AID 2283437); settings: actives raise or lower the signal;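 further: corticosterone secreted into medium quantified by mass spectrometry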
In short: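 H295R cells were prestimulated 48 h with 10 uM forskolin, then exposed 48 h to test chemical in 0.1% DMSO. Medium corticosterone was MTBE-extracted and quantified by HPLC-MS/MS; bidirectional fit versus DMSO baseline.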

[15] = CEETOX_H295R_CORTISOL: CeeTox H295R High-throughput Steroidogenesis Assay for Cortisol (AID 2283438); settings: actives raise or lower the signal;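 further: cortisol secreted into medium quantified by LC-MS/MS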
In short: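 Forskolin 10 uM 48 h prestim → test cmpd in DMSO (0.1% final) 48 h → medium MTBE-extracted → LC-MS/MS cortisol vs 7-pt std curve. Gain/loss of signal fitted vs DMSO. MTT viability in same wells.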

[16] = CEETOX_H295R_DOC: CeeTox H295R High-throughput Steroidogenesis Assay for DOC (AID 2283439); settings: actives raise or lower the signal
In short: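 Readout: 11-deoxycorticosterone in culture medium by reverse-phase C18 HPLC with ESI+ tandem MS after MTBE extraction. Cells: H295R, forskolin-primed (10 uM, 48 h), chemical-treated 48 h; DMSO 0.1% final. Activity fitted bidirectionally versus DMSO.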

[17] = CEETOX_H295R_ESTRADIOL: CeeTox H295R High-throughput Steroidogenesis Assay for Estradiol (AID 2283440); settings: actives raise or lower the signal;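 further: estradiol secreted into medium quantified by LC-MS/MS after dansyl derivatisation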
In short: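 H295R cells pre-stimulated 48 h with 10 uM forskolin, then exposed 48 h to chemical in 0.1% DMSO. Medium estradiol quantified by MTBE extraction, dansyl derivatisation and HPLC-MS/MS; bidirectional fit versus DMSO; MTT viability required >/=70%.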

[18] = CEETOX_H295R_ESTRONE: CeeTox H295R High-throughput Steroidogenesis Assay for Estrone (AID 2283441); settings: actives raise or lower the signal;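 further: estrone secreted into medium measured by LC-MS/MS after dansyl derivatization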
In short: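 H295R cells prestimulated 48 h with 10 uM forskolin, then exposed 48 h to chemicals in 0.1% DMSO final; estrone in medium extracted with MTBE, dansyl-derivatized, quantified by HPLC-MS/MS; bidirectional fitting versus DMSO, viability by MTT.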

[19] = CEETOX_H295R_PROG: CeeTox H295R High-throughput Steroidogenesis Assay for Progesterone (PROG) (AID 2283442); settings: actives raise or lower the signal;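 on AC50: human H295R adrenal cells primed with 10 µM forskolin before dosing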
In short: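 H295R adrenal cells prestimulated 48 h with 10 uM forskolin, then exposed 48 h to test chemical in 0.1% DMSO. Progesterone in medium quantified by HPLC-MS/MS after MTBE extraction; viability checked by MTT in same wells.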

Measured: AC50

CC(C)(C)CC(C)(C)c1ccc(O)cc1
inactive: [3] | [4] | [6] | [8]
active: [1] 11.3 µM and 11.2 µM | [2] 11.2 µM | [5] 2.44 µM | [7] 81.5 µM

COc1ccc(C=O)cc1
inactive: [1] | [9] | [10]

CC(C)c1cccc(C(C)C)c1O
inactive: [1] | [2] | [10]

CCC[CH2][Sn]([Cl])([Cl])[Cl]
inactive: [1] | [10]

O=C(OC1CCCCC1)c1ccccc1C(=O)OC1CCCCC1
active: [1] 44.6 µM
inactive: [9] | [10]

C=CC#N
inactive: [1] | [9] | [10]

CCC1(c2ccc(N)cc2)CCC(=O)NC1=O (stereo not given)
inactive: [2] | [9] | [10]

OCc1ccco1
inactive: [1] | [9] | [10]

NC(=O)O
inactive: [1] | [3] | [4] | [5] | [6] | [7] | [8]

Cc1ccc(N)cc1Cl
inactive: [1] | [9] | [10]

CC(C#N)CCC#N (stereo not given)
inactive: [2] | [9] | [10]

Cc1ccc2ccccc2c1C
inactive: [9] | [10]

Oc1cccc2cccnc12
inactive: [9] | [10] | [3] | [11] | [4] | [5] | [6] | [7] | [8]

C=CC(=O)N(C)C
inactive: [12] | [13] | [14] | [15] | [16] | [17] | [18] | [19]

C1CCC(NC2CCCCC2)CC1
inactive: [9] | [10] | [12] | [13] | [14] | [15] | [16]
active: [19] 12.7 µM

CC(C)(OO)c1ccccc1
active: [7] 65.7 µM
inactive: [9] | [10] | [3] | [11] | [4] | [5] | [6] | [8]

Nc1ccc(-c2ccc(N)c(Cl)c2)cc1Cl
inactive: [12] | [13] | [14] | [15] | [16] | [17] | [18] | [19]

CCN1CCC2(CC1)COc1cc3c(cc12)N(C(=O)c1ccc(-c2ccc(-c4nnc(C)o4)cc2C)cc1)CC3
active: [11] 46.8 µM | [4] 84.6 µM | [5] 21.1 µM | [6] 13.8 µM | [7] 9.34 µM | [8] 29.2 µM
inactive: [9] | [10] | [3]

O=C1C2(Cl)C3(Cl)C4(Cl)C(Cl)(Cl)C5(Cl)C3(Cl)C1(Cl)C5(Cl)C24Cl (stereo not given)
inactive: [9] | [10] | [3] | [7] | [8]
active: [11] 91.9 µM | [4] 93 µM | [5] 93.5 µM | [6] 22.6 µM

C(=NC1CCCCC1)=NC1CCCCC1
inactive: [12] | [13] | [17] | [18] | [19]

O=C(NCO)NCO
inactive: [2] | [9] | [10]

C=C(C)C(=O)[O][Sn]([CH2]CCC)([CH2]CCC)[CH2]CCC
inactive: [9] | [10] | [11] | [4] | [5]
active: [10] 0.0287 µM | [6] 74.9 µM | [7] 2.87 µM | [8] 4.03 µM
